# From PubChem BioAssay (NCATS)
# Results filed as inconclusive are left out. The source made the active and inactive calls. Calls follow the shape of the dose curve; as a rule, active = well fitted inhibition curve with a large enough effect; inconclusive = small, poorly fitted or top-dose-only effect; inactive = flat fitted curve, though single readings scatter.
# Target: Calcium and integrin-binding protein 1 (Homo sapiens) (UniProt Q99828)
# Test: Primary qHTS for Identification of Calcium Integrin Binding Protein 1 (CIB1) Competitor (AID 1508620);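 also: GST tagged CIB1 binding a fluorescein labelled alphaIIb integrin peptide tracer; top concentration of the series differs between compounds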
# Details: CIB1-GST / FITC-alphaIIb peptide fluorescence polarization; series mostly up to 57.7 µM; activity change, negative = inhibition: at the top concentration
# Description: Assay Provider: Ulhas P. Naik, PhD Sidney Kimmel Medical College Thomas Jefferson University, Philadelphia, PA Primary function of platelets is to maintain hemostasis. At the site of vascular injury, platelets adhere to adhesive proteins such as collagen and von Willebrand factor. Adherent platelets are activated and generate soluble platelet agonists such as thrombin, ADP and thromboxane A2. Following exposure of circulating platelets to these agonists, results in platelet shape change, granule secretion and activation of platelet integrin alphaIIb-beta3. Ligand binding to activated integrin alphaIIb-beta3 triggers outside-in signaling, leading to platelet aggregation, stabilization of platelet plug, and clot retraction. Upon atherosclerotic plaque rupture also causes platelet plug formation, which underlies a number of cardiovascular diseases such as myocardial infraction and stroke. A number of anti-platelet drugs such as aspirin, clopidogrel, prasugrel, vorapaxar, and eptifibatide are currently available to prevent the thrombotic complications. However, these anti-platelet agents have several limitations including inherent variability in individual responses, developing resistance, and serious bleeding side effects. For these reasons they are not suitable for long-term protection. Based on the experiences with current anti-platelet drugs, it appears that the most useful therapeutic approach is to intersect the secondary responses such as integrin outside-in signaling or recruitment of platelets by TxA2 and secreted ADP. Compounds, which can largely preserve the primary hemostatic function of platelets but inhibit secondary response will be most desired therapeutic agents for treatment of cardiovascular disease. CIB1 is a calcium integrin binding protein, which specifically interact with the alphaIIb subunit of integrin alphaIIb-beta3. Binding of CIB1 to alphaIIb regulates the outside-in signaling in platelets, which is needed for thrombus stabilization and thrombus growth. […] Therefore, we propose that discovery of a small molecule that can prevent the association of CIB1 and alphaIIb-beta3 will be a potential anti-platelet agent that can block the thrombus formation without undue effect on hemostasis. Reference: [1] Naik MU, Nigam A, Manrai P, et al. CIB1 deficiency results in impaired thrombosis: the potential role of CIB1 in outside-in signaling through integrin alpha IIb beta 3. J Thromb Haemost.
# PROTOCOL TABLES SEQUENCE No. (1, 2, 3, etc.); […] (e.g., Cells, Incubation, Reagent, etc.); VALUE and DESCRIPTION. 1; Reagent; 3 uL; Protein or buffer (4/3x) 2; Compound; 46 nL; Control inhibitor / compound library 3; Time; 15 min; Room temperature incubation 4; Reagent; 1 uL; Fluorescent labeled peptide (4x) 5; Time; 1000 rpm; Centrifuge 6; Time; 15 min; Room temperature incubation 7; Detection; Ex 480/ Em 540; ViewLux Fluorescence Read NOTES (numbers refer to sequence above) 1; Protein Mixture: C1B1-GST (final concentrations of 1 uM). […] 3; Room temperature incubation. 4; Fluorescent Labeled Peptide: FITC-aIIb (final concentration of 100 nM). Sequence of alphaIIb peptide: Acetyl-[…]-FITC (purity is 95.83%). 5; Centrifuge 1000 rpm (164 g) for 15 seconds. 6; Room temperature incubation. 7; ViewLux Fluorescent Polization Read: excitation = 480(20) / emission = 540(25) S and P; FITC Dichroic mirror.
# % is scaled to controls: 0 for no effect and ±100 for the full control effect.
# Calcium and integrin-binding protein 1 (Homo sapiens), sequence (Q99828 whole entry, looked up): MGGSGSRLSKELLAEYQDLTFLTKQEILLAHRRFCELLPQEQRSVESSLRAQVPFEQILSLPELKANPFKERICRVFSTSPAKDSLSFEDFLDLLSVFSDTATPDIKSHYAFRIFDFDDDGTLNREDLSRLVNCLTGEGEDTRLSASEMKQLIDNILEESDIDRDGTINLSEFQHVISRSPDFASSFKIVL
SMILES,"activity change, negative = inhibition",outcome
CCOC(=O)c1c(C(C#N)=CN)c2ccc(Cl)c(Cl)c2n1C,0.471% (inactive),
CC(=O)O[C@@]12CO[C@H]1C[C@H](O)[C@@]1(C)C(=O)[C@H](O)C3=C(C)[C@@H](O)C[C@@](O)([C@@H](OC(=O)c4ccccc4)[C@@H]21)C3(C)C,-1.47% (inactive),
CCCN(CCC)c1c([N+](=O)[O-])cc(S(N)(=O)=O)cc1[N+](=O)[O-],-9.5% [at 228 µM] (inactive),
CCN1CCN(C(=O)Cc2ccc(Nc3ncc(F)c(Nc4ccc(C(=O)Nc5ccccc5Cl)cc4)n3)cc2)CC1,,inactive
C=CCON=C(C[C@H]1O[C@@H]2O[C@]3(C)CC[C@@H]4[C@H](C)CC[C@@H]([C@H]1C)[C@@]24OO3)[C@H]1O[C@@H]2O[C@]3(C)CC[C@H]4[C@H](C)CC[C@@H]([C@@H]1C)[C@@]24OO3,-3.06% (inactive),
O=c1cccc2n1CC1CNC[C@H]2C1,-7.16% (inactive),
NC1=NC(=O)N2CC12 (stereo not given),-9.77% (inactive),
C[C@]12CC[C@H]3[C@@H](CCC4=CC(=O)CC[C@@]43C)[C@H]1CC[C@H]2O,-1.48% (inactive),
O=C(Nc1ccccc1-c1ccc(Cl)cc1)c1cccnc1Cl,1.54% [at 228 µM] (inactive),
CN(C)NC(=O)CCC(=O)O,0.888% (inactive),
O=c1[nH]c2ccc(Cl)cc2c(N[C@@H]2CN3CCC2CC3)c1-c1nc2ccccc2[nH]1,,inactive
C[C@H]1CCCC=CC2C[C@H](O)C[C@@H]2[C@H](O)C=CC(=O)O1 (stereo not given in full),-7.28% (inactive),
O=[N+]([O-])c1c2ccccc2cc2ccccc12,-6.19% [at 228 µM] (inactive),
CCCC[N+]1(C)[C@H]2CC(OC(=O)[C@H](CO)c3ccccc3)C[C@H]1[C@H]1O[C@H]12 (stereo not given in full),2.92% (inactive),
CN(C)[C@@H]1C(=O)C(C(N)=O)=C(O)[C@@]2(O)C(=O)C3=C(O)c4c(O)cccc4[C@@](C)(O)[C@H]3[C@H](O)[C@@H]12,-0.855% (inactive),
C[C@](O)(COc1ccc(C#N)cc1)C(=O)Nc1ccc(C#N)c(C(F)(F)F)c1,-0.409% (inactive),
COC(C)(C)CCCC(C)C/C=C/C(C)=C/C(=O)OC(C)C (stereo not given),-0.621% [at 114 µM] (inactive),
CC(C)N[C@@H]1CCn2c(=O)[nH]c3cccc(c32)[C@@H]1O,-0.58% (inactive),
C1CCC(NC2CCCCC2)CC1,-5.93% [at 114 µM] (inactive),
CC1(N2CCC(n3c([C@@H]4CCCNC4)nc4ccccc43)CC2)CCCCCCC1,,inactive

SMILES,"activity change, negative = inhibition",outcome
CN1[C@H]2CC(O)C[C@H]1[C@H]1O[C@H]12 (stereo not given in full),-4.26% (inactive),
O=C(O)COc1nc(Cl)c(Cl)cc1Cl,-4.21% [at 228 µM] (inactive),
CC1=C(C(=O)O)N2C(=O)[C@@H](N)[C@H]2SC1,6.59% (inactive),
O=[N+]([O-])c1ncc[nH]1,0.354% (inactive),
Nc1c(Cl)c(Cl)c(Cl)c(Cl)c1Cl,4.22% [at 228 µM] (inactive),
COC(=O)[C@@H](N)CCCN=C(N)N[N+](=O)[O-],-1.51% (inactive),
C[C@@H]1CC[C@@]2(OC1)O[C@H]1C[C@H]3[C@@H]4CC=C5C[C@@H](O[C@@H]6O[C@H](CO)[C@@H](O[C@@H]7O[C@@H](C)[C@H](O)[C@@H](O)[C@@H]7O)[C@H](O)[C@@H]6O[C@@H]6O[C@@H](C)[C@H](O)[C@@H](O)[C@@H]6O)CC[C@]5(C)[C@@H]4CC[C@]3(C)[C@@H]1[C@H]2C,4.92% (inactive),
CSCC[C@@H](NC(=O)[C@@H](Cc1ccccc1)NC(=O)CNC(=O)CNC(=O)[C@@H](N)Cc1ccc(O)cc1)C(=O)O,4.31% (inactive),
COC1=CC(C)=C[C@@H](C)[C@@H](O)[C@@H](C)CC(C)=CC=C[C@H](OC)[C@H]([C@@H](C)[C@@H](O)[C@H](C)[C@@]2(O)C[C@@H](O)[C@H](C)[C@@H](C(C)C)O2)OC1=O,0.0575% (inactive),
CO[C@H]1CCC(O[C@H]2C[C@H]([C@]3(C)CC[C@]4(C[C@H](O)[C@@H](C)[C@@H]([C@@H](C)C=C(C)C(=O)[C@H](C)C[C@H](C)C(=O)O)O4)O3)O[C@]3(O[C@@H]([C@H]4O[C@@](O)(CO)[C@H](C)C[C@H]4C)C[C@H]3C)[C@H]2C)O[C@H]1C (stereo not given in full),-2.84% (inactive),
O=C1C=CC[C@@H]2[C@H]3CCCN4CCC[C@@H](CN12)[C@@H]34,,inactive
C[C@]12Cc3cn[nH]c3C[C@@H]1CC[C@@H]1[C@H]2CC[C@@]2(C)[C@H]1CC[C@]2(C)O,-4.6% (inactive),
CC(O)CN1CCN(CC(=O)[O-])CCN(CC(=O)[O-])CCN(CC(=O)[O-])CC1.[Gd+3] (stereo not given),-3.87% [at 114 µM] (inactive),
C=C1C[C@H]2[C@H]3CCC(=O)[C@@]3(C)CC[C@@H]2[C@@]2(C)C=CC(=O)C=C12,-8.42% (inactive),
C[C@]12CC[C@H](O)CC1=CC[C@H]1[C@H]3CCC(=O)[C@@]3(C)CC[C@@H]12,-2.36% (inactive),
Cc1ccc(Cl)c(O)c1,-8.73% [at 114 µM] (inactive),
C=CCC1=C(C)C(OC(=O)C2C(C=C(C)C)C2(C)C)CC1=O (stereo not given),-6.31% [at 228 µM] (inactive),
CCC(=O)O[C@@H]1C=C2CCC3C(CCC4(C)C3CC[C@@H]4OC(=O)CC)C2CC1 (stereo not given in full),2.12% [at 114 µM] (inactive),
CCC1(CCC(C)C)C(=O)NC(=O)NC1=O,-0.788% [at 228 µM] (inactive),
O=S(=O)(c1ccc(Cl)cc1)c1ccc(Cl)cc1,4.17% [at 228 µM] (inactive),
